Data published in PubChem BioAssay (NCATS).
Activity calls are given as the source filed them. No rule for the calls is given here.

What follows are compounds tested on HIV-1 nucleocapsid protein NCp7 (binding to TG oligonucleotide) (assay: HIV Nucleocapsid (AID 346;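 also: potency is for inhibitors that block NC binding and lower polarization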)). Conditions: HIV-1 NC / fluorescein-TGTGTGTG probe, fluorescence polarization.
In short: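 Fluorescence polarization readout: labelled TG4xF oligo (10 nM) with 100 nM nucleocapsid protein, high-salt (250mM NaCl) Hepes pH 7.5 buffer containing zinc and fresh reducing agents. Compounds added by pin tool; incubation 1 hr, room temperature.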
Potency is read from the fitted curve at half-maximal effect.

Compound	Potency
Cc1noc(C)c1C(=O)N1CCC2(CC1)CCN(c1ccccn1)CC2	> 20 µM (inactive)
CN(C)c1ncc2nc(-c3cc(F)cc(F)c3)c(=O)n(C)c2n1	> 20 µM (inactive)
CN1CCN(c2ncc3nc(-c4cc(F)cc(F)c4)c(=O)n(-c4ccccc4)c3n2)CC1	> 20 µM (inactive)
COc1ccc(-c2nc3cnc(Nc4cccc(OC)c4)nc3n(CCC#N)c2=O)cc1	> 20 µM (inactive)
CC(=O)NCCNc1cc(-c2ccccc2CN(C)C)ncn1	> 20 µM (inactive)
CN1CCN(c2ncc3nc(-c4cc(F)cc(F)c4)c(=O)n(CCC#N)c3n2)CC1	> 20 µM (inactive)
COCCn1c(=O)cnc2cnc(N3CCN(C)CC3)nc21	> 20 µM (inactive)
N#CCCn1c(=O)c(-c2cccc(C#N)c2)nc2cnc(Oc3cccc(Cl)c3)nc21	> 20 µM (inactive)
Cc1noc(C)c1-c1cc(NCc2cccs2)ncn1	> 20 µM (inactive)
O=C(c1cccc(F)c1)N1CCC2(CC1)CCN(c1cccc(-c3ccccc3)c1)CC2	> 20 µM (inactive)
Cc1noc(C)c1C(=O)N1CCC2(CCCN(c3ccccn3)C2)CC1	> 20 µM (inactive)
CCNc1ncc2ncc(=O)n(Cc3ccc(F)cc3)c2n1	> 20 µM (inactive)
O=C(c1csnn1)N1CCC[C@@]2(CCN(C(c3ccccc3)c3ccccc3)C2)C1	> 20 µM (inactive)
CC(=O)NCCNc1nc(-c2ccc(N(C)C)cc2)nc2ccccc12	> 20 µM (inactive)
Cn1cccc1C(=O)N1CCC2(CCCN(Cc3nccs3)C2)CC1	> 20 µM (inactive)
